Measured values from PubChem BioAssay.
Activity calls are given as the source filed them.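 How the source made its calls, unless noted: active means NADPH fluorescence slope more negative than the mean of all samples by about 3 SD, 99.7% confidence; inactive means the rest.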

How the values were obtained:
[1] = inhibitors of TNFa-induced NFkB p65 translocation, primary screen, imaging, HUVEC, MLSMR starter and 10KST1 sets (AID 438;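 active means inhibition above 20% together with a positive visual image hit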;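 further: compound added about 3h40 before a 20 min TNFalpha stimulation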;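 on inhibition: signal is the nuclear over cytoplasmic p65 intensity ratio per well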); conditions: HUVEC TNFa-induced p65 nuclear translocation; cell count: measured here: nuclei count (cytotoxicity indicator), at 2.08 µM; inhibition: at 2 µM, stronger effect = higher value, 0% TNFa-plus-vehicle, 100% no-TNFa wells
[2] = reduction of polyQ htt aggregates in cells – imaging, exon1htt(103Q)mCFP cells, high-content imaging, primary screen (AID 483;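 active means visual image review flags a hit and inhibition of aggregation exceeds 20%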;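 further: compound exposure lasted 3 days before fixation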;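 on nuclei count: percent of the per-plate median nuclei count of sample wells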); conditions: exon1htt(103Q)mCFP cell line, aggregate imaging, at 2 µM; inhibition of aggregation: stronger effect = higher value; nuclei count: measured here: cell count, toxicity
[3] = endothelial E-selectin expression blockers – imaging, HUVEC, immunofluorescence, MLSMR starter and 10KST1 sets, primary screen (AID 487;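 active means visually confirmed hit in the image check and inhibition above 20%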;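 on inhibition: signal is fraction of cell area covered by stained E-selectin grains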;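 on nuclei count: 100% = median nuclei count of all wells on the same plate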); conditions: HUVEC TNFalpha-induced E-selectin immunofluorescence imaging, at 2 µM; inhibition: stronger effect = higher value; nuclei count: measured here: cell number, toxicity
[4] = molecular target: Voltage-gated potassium channel subunit beta-2 (Rattus norvegicus) (UniProt P62483); assay: inhibitors of rat Kvbeta2 reductase activity – biochemical, NADPH fluorescence, primary screen (AID 622;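 active means fluorescence slope higher than the sample average by over 3 SD, cut at about -0.22 in these data, passing the limit was not always enough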;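 further: slope of raw intensity against log time taken from 70 to 1610 s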); conditions: recombinant KvBeta, 4-cyanobenzaldehyde reduction, at 10 µM, stronger effect = higher value
Sequence of Voltage-gated potassium channel subunit beta-2 (Rattus norvegicus) (P62483 whole entry, looked up): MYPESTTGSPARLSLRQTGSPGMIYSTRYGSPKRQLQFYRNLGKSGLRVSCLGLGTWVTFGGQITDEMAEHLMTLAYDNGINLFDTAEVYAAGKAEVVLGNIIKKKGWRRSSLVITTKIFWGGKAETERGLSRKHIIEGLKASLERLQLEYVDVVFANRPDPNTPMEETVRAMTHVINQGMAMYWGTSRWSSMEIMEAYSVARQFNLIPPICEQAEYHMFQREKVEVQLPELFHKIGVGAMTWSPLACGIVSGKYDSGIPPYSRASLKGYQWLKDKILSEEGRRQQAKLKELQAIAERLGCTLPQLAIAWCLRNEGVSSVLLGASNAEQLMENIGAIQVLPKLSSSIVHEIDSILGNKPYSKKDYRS

[5] = molecular target: Voltage-gated potassium channel subunit beta-2 (Rattus norvegicus) (UniProt P62483); assay: enhancers of rat Kvbeta2 NADPH turnover – biochemical, NADPH fluorescence, primary screen (AID 623); conditions: Recombinant KvBeta, NADPH fluorescence decrease slope, 10 min; at 10 µM; stronger effect = lower value;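 further: fluorescence intensity change per second fitted from 20 to 320 s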
[6] = molecular target: Alpha-2C adrenergic receptor (Homo sapiens) (UniProt P18825); assay: compounds altering alpha2C-coupled GIRK flux – cell-based, HEK293 alpha2C/GIRK1/2, thallium flux, primary screen (AID 624;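 active means fluorescence slope after compound addition differing from the mean of all screened samples at 99.7% confidence, in either direction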;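 further: slope of fluorescence ratio to pre-addition baseline per second over 15 to 24 s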); conditions: thallium flux BTC fluorescence, at 10 µM, actives lie on both sides
Sequence of Alpha-2C adrenergic receptor (Homo sapiens) (P18825 whole entry, looked up): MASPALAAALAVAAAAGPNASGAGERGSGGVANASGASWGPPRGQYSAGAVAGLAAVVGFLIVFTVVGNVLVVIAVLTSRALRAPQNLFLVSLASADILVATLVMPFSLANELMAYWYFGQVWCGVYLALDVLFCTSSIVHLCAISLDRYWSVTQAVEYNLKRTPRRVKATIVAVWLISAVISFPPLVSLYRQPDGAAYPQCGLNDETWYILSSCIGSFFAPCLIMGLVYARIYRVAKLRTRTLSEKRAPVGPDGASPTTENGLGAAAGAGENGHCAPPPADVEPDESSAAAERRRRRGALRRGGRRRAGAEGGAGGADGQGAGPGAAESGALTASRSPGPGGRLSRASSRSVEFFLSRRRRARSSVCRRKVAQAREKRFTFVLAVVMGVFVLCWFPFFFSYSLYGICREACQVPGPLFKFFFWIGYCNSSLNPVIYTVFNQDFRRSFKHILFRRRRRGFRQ

[7] = blockers of RIG-like receptor reporter activation – cell-based, Sendai virus stimulus, luciferase, 10K MLSCN set, TLR/RLR signaling modifier project, primary screen (AID 602276;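 active means inhibition at or above 50% at 10 µM; inactive means inhibition below 50%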;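 further: firefly luciferase from ISG56 promoter only with Renilla not read in this screen; 0% = Sendai virus plus DMSO and 100% = medium plus DMSO without virus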); conditions: HEK293 RL24 IRF3 luciferase reporter, at 10 µM, stronger effect = higher value
[8] = TLR3 IRF3 reporter activation blockers – cell-based, poly I:C stimulus, luciferase, 10K MLSCN set, primary screen (AID 602277;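 active means inhibition of the reporter signal at or above 50%; inactive means inhibition below 50%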); conditions: HEK293-TLR3 RL24 IRF3 luciferase reporter, at 10 µM, stronger effect = higher value

**Q.** Which cell count [1] does the source give for Cc1ccc(CCNC(=O)C2CCC(=O)N2C2CCCC2)cc1 (centres undefined) here?
**A.** The cell count was 703.

**Q.** And the inhibition [1]?
**A.** The inhibition was -1.3% (inactive).

**Q.** And the inhibition of aggregation [2]?
**A.** Its inhibition of aggregation is 6.9% (inactive).

**Q.** What about the nuclei count [2] of the same compound?
**A.** Its nuclei count is 97.5%.

**Q.** And the inhibition [3]?
**A.** The inhibition was 16.9% (inactive).

**Q.** And the nuclei count [3]?
**A.** Its nuclei count is 97.7%.

**Q.** And the fluorescence slope [4]?
**A.** The fluorescence slope was -0.493 (inactive).

**Q.** What about the NADPH fluorescence slope [5] of the same compound?
**A.** Its NADPH fluorescence slope is -4.7e-05 (inactive).

**Q.** What about the slope [6] of the same compound?
**A.** Its slope is 0.0072 (inactive).

**Q.** What about the inhibition [7] of the same compound?
**A.** The inhibition was 1.44% (inactive).

**Q.** And the inhibition [8]?
**A.** The inhibition was 10.9% (inactive).

**Q.** What does the source list for O=C(CNc1ccc(Oc2ccccc2)cc1)N1CCOCC1?
**A.** cell count [1]: 622; inhibition [1]: -26.3% (inactive); inhibition of aggregation [2]: 2.1% (inactive); nuclei count [2]: 103%; inhibition [3]: -25.6% (inactive); nuclei count [3]: 97.4%; fluorescence slope [4]: -0.541 (inactive); NADPH fluorescence slope [5]: -0.000138 (inactive); slope [6]: 0.00652 (inactive); inhibition [7]: 18.1% (inactive); inhibition [8]: 3.08% (inactive)

**Q.** Which cell count [1] does the source give for Cc1ccc(S(=O)(=O)N2CCN(CCO)CC2)cc1-c1nnc2c3ccccc3c(C)nn12 here?
**A.** Its cell count is 357.

**Q.** And the inhibition [1]?
**A.** The inhibition was -0.4% (inactive).

**Q.** What about the inhibition of aggregation [2] of the same compound?
**A.** Its inhibition of aggregation is -26.9% (inactive).

**Q.** And the nuclei count [2]?
**A.** The nuclei count was 102%.

**Q.** And the inhibition [3]?
**A.** The inhibition was 8.6% (inactive).

**Q.** And the nuclei count [3]?
**A.** Its nuclei count is 81%.

**Q.** And the fluorescence slope [4]?
**A.** The fluorescence slope was -0.609 (inactive).

**Q.** What about the NADPH fluorescence slope [5] of the same compound?
**A.** The NADPH fluorescence slope was -1.7e-05 (inactive).

**Q.** And the slope [6]?
**A.** Its slope is 0.00417 (inactive).

**Q.** And the inhibition [7]?
**A.** Its inhibition is 3.73% (inactive).

**Q.** What about the inhibition [8] of the same compound?
**A.** The inhibition was 9.83% (inactive).

**Q.** With COc1ccc(S(=O)(=O)N2CCC(C(=O)Nc3c(F)cccc3F)CC2)cc1 as the compound, how does the cell count [1] read?
**A.** Its cell count is 741.

**Q.** And the inhibition [1]?
**A.** The inhibition was -9.2% (inactive).

**Q.** What about the inhibition of aggregation [2] of the same compound?
**A.** The inhibition of aggregation was 7% (inactive).

**Q.** And the nuclei count [2]?
**A.** The nuclei count was 108%.

**Q.** And the inhibition [3]?
**A.** The inhibition was -55.4% (inactive).

**Q.** What about the nuclei count [3] of the same compound?
**A.** Its nuclei count is 126%.

**Q.** And the fluorescence slope [4]?
**A.** Its fluorescence slope is -0.392 (inactive).

**Q.** What about the NADPH fluorescence slope [5] of the same compound?
**A.** The NADPH fluorescence slope was 3.8e-05 (inactive).

**Q.** What about the slope [6] of the same compound?
**A.** Its slope is 0.00504 (inactive).

**Q.** And the inhibition [7]?
**A.** Its inhibition is -10.2% (inactive).

**Q.** What about the inhibition [8] of the same compound?
**A.** Its inhibition is 1.61% (inactive).

**Q.** Which results are given for CCSc1nnc2c(n1)OC=Nc1ccc(Br)cc1-2?
**A.** cell count [1]: 262; inhibition [1]: -12.8% (inactive); inhibition of aggregation [2]: 20.4% (inactive); nuclei count [2]: 62.3%; inhibition [3]: -24.2% (inactive); nuclei count [3]: 84.5%; fluorescence slope [4]: -0.38 (inactive); NADPH fluorescence slope [5]: -3.3e-05 (inactive); slope [6]: 0.00298 (inactive); inhibition [7]: 15.5% (inactive); inhibition [8]: 20.5% (inactive)

**Q.** What does the source list for Cc1ccc(-c2nc(CS(=O)CC(=O)NCCN(CC(C)C)CC(C)C)c(C)o2)cc1 (centres undefined)?
**A.** cell count [1]: 716; inhibition [1]: -7.2% (inactive); inhibition of aggregation [2]: 21.6% (inactive); nuclei count [2]: 134%; inhibition [3]: -18% (inactive); nuclei count [3]: 112%; fluorescence slope [4]: -0.538 (inactive); NADPH fluorescence slope [5]: -2.2e-05 (inactive); slope [6]: 0.00425 (inactive); inhibition [7]: 21.1% (inactive); inhibition [8]: 30.9% (inactive)

**Q.** What does the source list for Oc1ccc(-c2n[nH]c(=S)n2Cc2ccccc2)cc1?
**A.** cell count [1]: 409; inhibition [1]: 9.6% (inactive); inhibition of aggregation [2]: -13.1% (inactive); nuclei count [2]: 109%; inhibition [3]: -75.1% (inactive); nuclei count [3]: 116%; fluorescence slope [4]: -0.485 (inactive); NADPH fluorescence slope [5]: 4.7e-05 (inactive); slope [6]: 0.00348 (inactive); inhibition [7]: -8.79% (inactive); inhibition [8]: -1.56% (inactive)

**Q.** Which cell count [1] does the source give for COCCNC(=O)C(c1ccc(O)cc1)N(Cc1ccco1)C(=O)CCC(=O)Nc1nccs1 (centres undefined) here?
**A.** The cell count was 474.

**Q.** And the inhibition [1]?
**A.** Its inhibition is 6.7% (inactive).

**Q.** What about the inhibition of aggregation [2] of the same compound?
**A.** Its inhibition of aggregation is 0.1% (inactive).

**Q.** And the nuclei count [2]?
**A.** Its nuclei count is 102%.

**Q.** And the inhibition [3]?
**A.** Its inhibition is -52.2% (inactive).

**Q.** What about the nuclei count [3] of the same compound?
**A.** Its nuclei count is 116%.

**Q.** And the fluorescence slope [4]?
**A.** Its fluorescence slope is -0.499 (inactive).

**Q.** What about the NADPH fluorescence slope [5] of the same compound?
**A.** Its NADPH fluorescence slope is 4.7e-06 (inactive).

**Q.** What about the slope [6] of the same compound?
**A.** Its slope is 0.0061 (inactive).

**Q.** And the inhibition [7]?
**A.** Its inhibition is -12.6% (inactive).

**Q.** And the inhibition [8]?
**A.** Its inhibition is 14.7% (inactive).

**Q.** What does the source list for CCC(C(=O)O)n1c(C(F)(F)F)nc2ccccc21 (centres undefined)?
**A.** cell count [1]: 717; inhibition [1]: -29.6% (inactive); inhibition of aggregation [2]: 4.1% (inactive); nuclei count [2]: 103%; inhibition [3]: -6.3% (inactive); nuclei count [3]: 108%; fluorescence slope [4]: -0.558 (inactive); NADPH fluorescence slope [5]: -2.1e-05 (inactive); slope [6]: 0.00512 (inactive); inhibition [7]: 7.44% (inactive); inhibition [8]: 14.4% (inactive)

**Q.** For CCCOC(=O)C1C2C=CC3(CN(c4cccc(Cl)c4)C(=O)C13)O2 (centres undefined), which cell count [1] is on record?
**A.** Its cell count is 743.

**Q.** And the inhibition [1]?
**A.** Its inhibition is -5.5% (inactive).

**Q.** What about the inhibition of aggregation [2] of the same compound?
**A.** The inhibition of aggregation was -3.6% (inactive).

**Q.** What about the nuclei count [2] of the same compound?
**A.** Its nuclei count is 95.4%.

**Q.** And the inhibition [3]?
**A.** The inhibition was -55.3% (inactive).

**Q.** What about the nuclei count [3] of the same compound?
**A.** The nuclei count was 116%.

**Q.** And the fluorescence slope [4]?
**A.** The fluorescence slope was -0.491 (inactive).

**Q.** What about the NADPH fluorescence slope [5] of the same compound?
**A.** Its NADPH fluorescence slope is 1.7e-05 (inactive).

**Q.** What about the slope [6] of the same compound?
**A.** The slope was 0.00748 (inactive).

**Q.** What about the inhibition [7] of the same compound?
**A.** Its inhibition is 12.8% (inactive).

**Q.** And the inhibition [8]?
**A.** The inhibition was 28.1% (inactive).

**Q.** What does the source list for COc1ccc(/C(O)=C2/C(=O)C(=O)N(CCCN(C)C)C2c2ccc(Cl)cc2)cc1OC (centres undefined)?
**A.** cell count [1]: 332; inhibition [1]: 4.5% (inactive); inhibition of aggregation [2]: -28.5% (inactive); nuclei count [2]: 122%; inhibition [3]: -11.6% (inactive); nuclei count [3]: 112%; fluorescence slope [4]: -0.527 (inactive); NADPH fluorescence slope [5]: -3.6e-05 (inactive); slope [6]: 0.00513 (inactive); inhibition [7]: 12.7% (inactive); inhibition [8]: 10.6% (inactive)

**Q.** Which results are given for Cc1cc(Cl)c(S(=O)(=O)Nc2ccc3c(c2)OCCO3)cc1OCC(N)=O?
**A.** cell count [1]: 526; inhibition [1]: 1.8% (inactive); inhibition of aggregation [2]: -7.1% (inactive); nuclei count [2]: 106%; inhibition [3]: -79.1% (inactive); nuclei count [3]: 113%; fluorescence slope [4]: -0.516 (inactive); NADPH fluorescence slope [5]: 1.1e-05 (inactive); slope [6]: 0.00485 (inactive); inhibition [7]: 32.8% (inactive); inhibition [8]: 30.7% (inactive)

**Q.** For CCOc1ccc(NC(=O)c2ccc3c(c2)N(Cc2ccc(F)cc2)C(=O)CS3=O)cc1 (centres undefined), which cell count [1] is on record?
**A.** The cell count was 659.

**Q.** What about the inhibition [1] of the same compound?
**A.** Its inhibition is 0% (inactive).

**Q.** And the inhibition of aggregation [2]?
**A.** Its inhibition of aggregation is -4.8% (inactive).

**Q.** And the nuclei count [2]?
**A.** Its nuclei count is 105%.

**Q.** And the inhibition [3]?
**A.** Its inhibition is -25.6% (inactive).

**Q.** What about the nuclei count [3] of the same compound?
**A.** The nuclei count was 113%.

**Q.** And the fluorescence slope [4]?
**A.** The fluorescence slope was -0.551 (inactive).

**Q.** What about the NADPH fluorescence slope [5] of the same compound?
**A.** The NADPH fluorescence slope was -2.5e-05 (inactive).

**Q.** What about the slope [6] of the same compound?
**A.** Its slope is 0.00664 (inactive).

**Q.** What about the inhibition [7] of the same compound?
**A.** Its inhibition is 5.6% (inactive).

**Q.** What about the inhibition [8] of the same compound?
**A.** The inhibition was -7.02% (inactive).

**Q.** What does the source list for COc1ccccc1S(=O)(=O)Cc1ccc(C(=O)NCCN2CCCCCC2)o1?
**A.** cell count [1]: 522; inhibition [1]: 13.4% (inactive); inhibition of aggregation [2]: 15.2% (inactive); nuclei count [2]: 91.6%; inhibition [3]: 9% (inactive); nuclei count [3]: 81.1%; fluorescence slope [4]: -0.588 (inactive); NADPH fluorescence slope [5]: -3.5e-05 (inactive); slope [6]: 0.00667 (inactive); inhibition [7]: 11% (inactive); inhibition [8]: 39.3% (inactive)
